The text below walks through data of PubChem BioAssay (NCI).

Common to all, as to experiment: NCI-60 one-dose screen, 48 h (100 = growth as untreated, 0 = no growth, -100 = all killed)
Settings in all cases: 10 µM unless noted

Experiment [1] relates to SK-MEL-2 melanoma.
Experiment [2] has as its system EKVX NSCLC.
In experiment [3] the test system is SN12C renal.
In experiment [4] the test system is UO-31 renal.
Experiment [5] concerns TK-10 renal.
Experiment [6] deals with ACHN renal.
For experiment [7], the system named is CAKI-1 renal.
Experiment [8] deals with A498 renal.
The test system of experiment [9] is CCRF-CEM leukemia.
For experiment [10], the system named is MOLT-4 leukemia.
Experiment [11] concerns SR leukemia.
Experiment [12] deals with RPMI-8226 leukemia.
Experiment [13] deals with OVCAR-8 ovarian.
The test system of experiment [14] is OVCAR-5 ovarian.
Experiment [15] relates to SK-OV-3 ovarian.
Experiment [16] concerns IGROV1 ovarian.
The test system of experiment [17] is OVCAR-3 ovarian.
The subject of experiment [18] is HS 578T breast.
Experiment [19] has as its system NCI/ADR-RES ovarian.
Experiment [20] concerns OVCAR-4 ovarian.

This is part of a sample that, as a whole, favours compounds with a hit. Of some 83,000 tested, about 20% had one in any assay.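 Percent growth is the endpoint: 0 to 100 indicates growth inhibition (40 means 60% inhibition), 0 means no net growth, and negative values indicate cell death.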 A number with no mark means an inactive call. Active and inactive are the calls of the source. Rule for the calls: active = growth percent below 10; inactive = the rest.

With `Cn1cc(-c2csc(-c3cn(CCCN4CCOCC4)c4ccccc34)n2)c2cccnc21`, the growth in experiment [1] was 91.8%; in experiment [2], 86.7%; in experiment [3], 87.2%; in [4], 71%; in [5], 86.9%; in experiment [6], 93.7%. The growth is 92% in experiment [7]; 55.2% in experiment [8]; 62% in experiment [9]; 59.7% in experiment [10]; 58.9% in experiment [11]; 59.5% in experiment [12]. Further, the growth in experiment [13] is 82.6%; in [14], 84.7%; in experiment [15], 102%; in experiment [16], 98.6%; in experiment [17], 96.3%; in experiment [18], 88%. In addition, the growth in experiment [19] is 91%.

Take `N#CC1=C(N)Oc2ccc3ccccc3c2C1c1ccc([N+](=O)[O-])cc1` (configuration not stated): the growth in experiment [1] is 93.9%; in experiment [2], 65.8%; in [3], 90.4%; in [4], 51.1%; in [5], 156%; in experiment [6], 76.8%. Also, the growth was 52.8% in experiment [7]; 84.8% in experiment [8]; 63.7% in [9]; 68.6% in experiment [10]; 77.3% in [11]; 83% in [12]. Besides, the growth in [13] was 85.7%; in [14], 108%; in experiment [15], 83.4%; in experiment [16], 50.6%; in experiment [17], 79.4%; in experiment [18] it was 90.2%. Also, the growth in experiment [19] was 94.6%.

Take `CCN1C(=O)N(CC)C2Nn3c(s/c(=C\c4ccccc4Br)c3=O)=NC21` (configuration not stated): the growth in [1] was 48.5%; in [2] it was 44.4%; in experiment [3], 35.4%; in experiment [4] it was 55%; in experiment [5], 81.5%; in experiment [6] it was 30.5%. Moreover, the growth was 21.5% in [7]; -0.799% (active) in experiment [8]; 15.2% in experiment [9]; 23.2% in [10]; 15.7% in experiment [11]; 35.4% in experiment [12]. For the same compound, the growth in experiment [13] was 15.4%; in [14], 28.9%; in experiment [15] it was 44.7%; in experiment [16], 25.7%; in experiment [17] it was -7.24% (active); in experiment [18], 11.4%. In [19], the growth is 5.54% (active).

Consider `O=C(NNC(=O)c1ccc(NC(=O)c2ccccn2)cc1)Nc1ccc2ccccc2c1`, for which the growth in experiment [1] is 114%; in experiment [2], 113%; in experiment [3], 101%; in [4] it was 82.5%; in experiment [5], 111%; in experiment [6] it was 104%. In addition, the growth was 106% in experiment [7]; 137% in experiment [8]; 104% in [9]; 108% in experiment [10]; 126% in experiment [11]; 109% in experiment [12]. For the same compound, the growth in experiment [13] is 102%; in [14] it was 121%; in [15] it was 115%; in experiment [16], 109%; in [17], 126%; in experiment [18], 111%. Moreover, in experiment [19], the growth was 106%.

As to `COc1cc2c(cc1OCCCCN1CCN(C(=S)SCCC(C#N)(c3ccccc3)c3ccccc3)CC1)N=C[C@@H]1CCCN1C2=O`, the growth in experiment [1] is -95.1% (active); in experiment [2], -94.8% (active); in [3], -57.4% (active); in experiment [4] it was 10.8%; in [5], -79.6% (active); in experiment [6], -68.8% (active). Also, the growth in experiment [7] is -64.7% (active); in [8] it was -95% (active); in experiment [9] it was -20.2% (active); in experiment [10], -13.2% (active); in experiment [12], -18% (active); in [13], 15.9%. For the same compound, the growth in experiment [14] is -17.1% (active); in experiment [20] it was -11.8% (active); in experiment [15], -7.37% (active); in experiment [16], -76.6% (active); in experiment [17], -85.9% (active); in experiment [18] it was -11.7% (active). In addition, in experiment [19], the growth is 13.9%.

Regarding `O=C(C1=Cc2cc3ccccc3n2Cc2cnnn21)c1ccc(O)cc1`, the growth in experiment [1] was 59%; in [2], 89.9%; in [3], 57.7%; in experiment [4] it was 63.1%; in [5] it was 90.9%; in experiment [6], 75.4%. Also, the growth was 37.5% in [7]; 111% in experiment [8]; 72.5% in experiment [9]; 44.6% in experiment [10]; 35.1% in experiment [11]; 63.8% in [12]. In addition, the growth in experiment [13] was 64.8%; in [14], 91.2%; in experiment [15], 74.5%; in experiment [16] it was 41.1%; in experiment [17], 20.6%; in experiment [18] it was 49.4%. In [19], the growth is 37.2%.

`Cc1ccc(C(=O)Nc2cccc(C#Cc3cccc4[nH]nc(N)c34)c2)cc1C(F)(F)F`: the growth in experiment [1] is 29.2%; in experiment [2], 92.4%; in experiment [3], 65.2%; in experiment [4], 36.7%; in experiment [5], 86.6%; in [6], 44.7%. Besides, the growth in experiment [7] is 120%; in experiment [8], 81.2%; in [9], 52.9%; in experiment [10], 45%; in experiment [12], 66.9%; in [13], 72.1%. Besides, the growth in experiment [14] was 59.9%; in experiment [20], 66.6%; in experiment [15], 84.3%; in experiment [16], 17.9%; in experiment [17] it was 82.7%; in experiment [18], 47.4%. Besides, the growth in experiment [19] is 74.1%.

`Cc1nn(-c2cc(NC3CCC(O)CC3)c3c(=O)[nH]c(CCC(F)(F)F)cc3c2)c2c1C(=O)CC(C)(C)C2` (configuration not stated): the growth in experiment [1] was 60.3%; in experiment [2], 54%; in experiment [3], 46.2%; in [4], 39%; in experiment [5], 61.7%; in [6], 31.5%. In addition, the growth in [7] is 47.4%; in experiment [8] it was 12.4%; in experiment [9] it was 66.6%; in experiment [10], 40.8%; in experiment [12], 40.7%; in experiment [13], 52.1%. For the same compound, the growth in experiment [14] was 85.3%; in experiment [20], 66.8%; in experiment [15] it was 36.3%; in experiment [16] it was 55.2%; in [17] it was 70%; in experiment [18], 34.4%. In experiment [19], the growth is 72%.
